Compounds with a hit are over-represented: about 4.9% of the library has one in this group of screens.
dFosB act: activators of delta FosB homodimer, primary screen, biochemical, fluorescence polarization, TAMRA-CDK5 oligo, single point; activation, % at 25 µM; Protein FosB (Mus musculus), P13346; hit rate 0.99% among 340,000; purified delta FosB; percent of positive-control signal above neutral wells;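 active means mean activation above about 17%, with every replicate also reaching it, limit read from the data, passing the limit was not always enough; inconclusive means only one of the two conditions met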
Target sequence (P13346 whole entry, looked up): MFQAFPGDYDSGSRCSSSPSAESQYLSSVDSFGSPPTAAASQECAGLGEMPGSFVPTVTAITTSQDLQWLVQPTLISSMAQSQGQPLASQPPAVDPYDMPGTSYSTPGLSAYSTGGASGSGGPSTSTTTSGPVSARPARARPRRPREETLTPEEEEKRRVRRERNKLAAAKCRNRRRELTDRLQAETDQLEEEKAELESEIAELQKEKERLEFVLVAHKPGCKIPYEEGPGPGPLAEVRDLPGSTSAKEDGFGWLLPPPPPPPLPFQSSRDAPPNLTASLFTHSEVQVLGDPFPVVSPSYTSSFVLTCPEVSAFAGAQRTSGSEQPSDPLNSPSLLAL
MPTP inh: mitochondrial permeability transition pore inhibitors, primary screen, biochemical, isolated mouse mitochondria, absorbance | Ca2+ swelling absorbance, 30 min | inhibition, % at 10 µM | hit rate 1.4% among 360,000 | AID 602449, 2012;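 active means inhibition of 50% or more, scaled per plate between neutral and stimulator controls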;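 further: 0% = DMSO wells given calcium and 100% = 1 mM EGTA wells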
HSF-1 act: HSF-1 activators, primary screen, NIH3T3-HGL cells, MG132 stress, luminescence, single point. activation, % at 9 µM. hit rate 1.7% among 300,000. NIH3T3-HGL HSF-1 luciferase reporter, 8 h; 100% = twice DMSO control signal;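 active means mean replicate activation of at least 50% with a set share of replicates each reaching 50%; inconclusive means only one of those two conditions met; inactive means mean below 50% and too few replicates reaching it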;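 further: 0% = median of the neutral control wells and 100% = twice that signal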
Platelet DG rel: inhibitors of platelet dense granule secretion, primary screen, cell-based, MLPCN, human platelets | human platelet-rich plasma, SFLLRN dense granule ATP release, luminescence | inhibition, %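 (compounds screened at 7.5 µM in platelet-rich plasma)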 | hit rate 0.22% among 300,000 | AID 1663, 2009;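 active means mean replicate score, as percent of positive control, at or above 50; inconclusive means mean below 50 but at least one replicate at or above 50; inactive means mean and every replicate below 50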
HSF1 inhib: HSF1 inhibitors in luciferase reporter cells, primary screen, cell-based, NIH3T3, luminescence; NIH3T3-HGL HSE-luciferase, MG132-induced, luminescence 8 h; hits give low values; activity change, negative = inhibition, % at 7.5 µM (by protocol); AID 2098, 2009; hit rate 0.77% among 300,000;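 active means more than half of replicate wells show activity change below -50%, luminescence cut by over half; inconclusive means some wells, but at most half, below -50%; inactive means no replicate well below -50%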;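 further: luciferase reports HSF-1 transcriptional activity via heat shock element; 0% = median of DMSO wells and -100% = zero luminescence signal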
HSP90 refold inh: HSP90 inhibitors, primary screen, cell lysate, luminescence. Heat shock protein HSP 90 (rabbit reticulocyte lysate; luciferase refolding). AID 1789, 2009. hit rate 0.91% among 290,000. Rabbit reticulocyte lysate, luciferase refolding luminescence, 3 h. inhibition, % at 5.6 µM;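 active means inhibition above the screen-wide mean plus 3 SD, computed separately per campaign, cut at about 16% in these data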;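 further: 0% = DMSO wells and 100% = 60 µM geldanamycin wells; inhibitors lower the luminescence because luciferase stays unfolded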
Rh123 counter: fluorescence retest of MPTP screen hits in isolated mitochondria, single concentration. shares compounds with MPTP inh. membrane potential, Rhodamine 123 fluorescence. inhibition, % at 10 µM. hit rate 78% among 5,000; in the data active means inhibition above about 22%;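 further: 0% = DMSO vehicle and 100% = positive control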
MPTP abs DR: mitochondrial permeability transition pore inhibitors, dose response, biochemical, absorbance, uHTS hits. shares compounds with MPTP inh. isolated mitochondria swelling. IC50, µM. hit rate 58% among 780. AID 651561, 2012; in the data active means IC50 below about 20 µM
MPTP counter DR: fluorescent counter-screen in isolated mitochondria, dose response, counter-screen for MPTP inhibitor project, biochemical, fluorescence, uHTS hits | shares compounds with MPTP inh | isolated mitochondria counterscreen, fluorescence read-out | IC50, µM | hit rate 49% among 780 | AID 651564, 2012; in the data active means IC50 below about 80 µM
* marks the source's active call; other numbers are inactive results; i = inactive; ? = inconclusive; . = no result given.

SMILES	dFosB act	MPTP inh	HSF-1 act	Platelet DG rel	HSF1 inhib	HSP90 refold inh	Rh123 counter	others
Cc1cccc(NC(=O)c2cc(S(=O)(=O)N3CCOCC3)cn2C)c1C	-4	0	-12	10	1	1	.
CCc1nc(Nc2ccccc2F)c2oc3ccccc3c2n1	-18	0	3	4	17	3	.
c1ccc(CN2CCN(CCOCCOc3cccc4ccccc34)CC2)cc1	-5	82*	5	18	3	3	0	MPTP abs DR=i;MPTP counter DR=74*
CC(C)Oc1ccc(C(=O)Nc2ccc3c(c2)n(C)c(=O)n3C)cc1	-11	0	15	5	5	-2	.
COc1c(C=O)cc2c3c1CCCN3CCC2	5	0	-11	16	-1	-4	.
O=C(COC(=O)C12CC3CC(CC(C3)C1)C2)Nc1nc2c(F)c(F)c(F)cc2s1	-9	70*	-27	-12	-8	2	40*
O=C(COc1ccccc1)N1CCCC1	4	-5	-10	-8	-1	-1	.
CC(C)c1cc(C(=O)Nc2cc(Br)ccc2O)no1	-4	58*	18	16	7	-2	62*
CC(C)CN1C(=S)SC(C)(C)C1n1oc(=O)n(-c2ccc(Cl)cc2)c1=O (stereo unspecified)	-3	88*	4	-7	7	-1	95*
Cc1ccc(OCCC(=O)Nc2ccc(F)c(Cl)c2)cc1	6	67*	-4	-2	-1	-2	64*
O=C(CN(Cc1ccccc1)C(=O)CNS(=O)(=O)c1ccc(F)cc1)NCc1ccco1	1	1	24	7	1	3	.
CCOC(=O)C1(C)CCCN(C(=O)c2cccs2)C1 (stereo unspecified)	.	0	.	.	.	.	.
c1ccc(CN2CCN(c3ncnc4c3[nH]c3ccccc34)CC2)cc1	3	15	11	-25	1	-3	.
CN(C)CC/C=C1/c2cc(F)ccc2CSc2ccc(F)cc21	-2	72*	-3	21	-3	2	-2	MPTP abs DR=14*;MPTP counter DR=>80
CCc1cc2c(=O)c(-c3cnn(-c4ccccc4)c3)c(C(F)(F)F)oc2c(CN(C)C)c1O	-2	3	-7	-6	-1	1	.
Cc1ccc(NS(=O)(=O)c2ccc3c(c2)C(=O)c2ccccc2C3=O)c(C)c1	-2	82*	.	.	.	0	72*
NC(=S)N/N=C1/CCSc2ccc3ccccc3c21	1	-1	0	-6	-6	2	.
Cc1ccc(CSc2nc(N)cc(N)n2)cc1	0	-1	4	11	9	-4	.
Cc1cc2oc3ccc(NCCCn4ccnc4)cc3c(=O)c2cc1C	-2	58*	0	-2	0	.	-2
O=C(Nc1ccc(F)cc1)C1C2CCC3C(CCC21)C3(Cl)Cl (stereo unspecified)	14	62*	14	-11	2	1	74*
O=C(COC(=O)C1CCN(c2ccc(C(F)(F)F)cn2)CC1)Nc1cc(F)ccc1F	-1	-1	-17	6	-1	.	.
Cc1ccc(-c2csc(N3CCN(c4ccc5nc(-c6ccncc6)n(CCN6CCCCC6)c5c4)CC3)n2)cc1	-4	1	-9	-1	5	-2	.
Cc1nc(C(=O)Nc2ccccc2Cl)cc2c1[nH]c1ccccc12	-5	55*	-15	-3	3	-4	11	MPTP abs DR=>100;MPTP counter DR=>80
COc1ccc(CCN2CC(C(=O)N(C)Cc3cccnc3)CC2=O)cc1OC (stereo unspecified)	-2	-2	.	.	.	.	.
Oc1cc2ccccc2cc1-c1n[nH]c(=S)o1	-4	96*	-26	-4	-6	5	71*
SMILES	dFosB act	MPTP inh	HSF-1 act	Platelet DG rel	HSF1 inhib	HSP90 refold inh	Rh123 counter	others
CC(C)CC1C(C#N)=C(N)SC(N)=C1C#N	-11	62*	-12	-4	0	-2	78*
Cc1cc(C)cc(Nc2ccc(C(=O)O)cc2[N+](=O)[O-])c1	-2	1	5	0	-2	-2	.
Cc1ccc(-c2csc3ncnc(NS(=O)(=O)c4ccc(Cl)cc4)c23)cc1	1	85*	21	21	13	3	63*
Oc1ccc(Oc2ccc(Oc3ccc(O)cc3)cc2)cc1	-14	62*	19	-4	9	-3	80*
COc1ccc(CC(=O)Nc2cccnc2)cc1	1	-2	-23	2	-15	1	.
CCCCCCCCCCOC(=O)Cn1c(COc2ccccc2OC)[n+](C)c2ccccc21	25*	53*	19	7	6	14	95*
CN1CCN(/N=C/c2ccc(Cl)c(Cl)c2)CC1	2	90*	-8	3	-1	-5	-4
CCOC(=O)COc1ccc(S(=O)(=O)NCc2ccncc2)cc1	1	88*	-8	18	-4	-2	86*
C=CCc1ccccc1OCCSc1nc2ccc([N+](=O)[O-])cc2s1	-11	84*	4	-7	0	1	41*
COCCNc1c(-c2ccc(O)cc2)nc2ccc(Cl)cn12	-4	-2	31	9	29	-1	.
Cc1ccc(NC(=O)COC(=O)C2CCC(=O)N2)c([N+](=O)[O-])c1 (stereo unspecified)	-3	2	4	-4	-3	-4	.
O=C(N/N=C/c1cccc(O)c1)c1cc(-c2ccccc2)nc2ccccc12	-13	0	19	2	24	-1	.
O=S(=O)(NC1c2cccc3cccc(c23)C1N1CCNCC1)c1ccc(Cl)cc1 (stereo unspecified)	6	81*	61*	-1	26	-1	-8	MPTP abs DR=3.2*;MPTP counter DR=>80
Cc1cccc2cc(/C=N/NC(=O)c3ccccc3O)c(Cl)nc12	8	91*	5	4	3	-1	80*
c1ccc(-c2nccc3ccccc23)cc1	-3	1	12	4	-6	.	.
Cc1ccc(C(C)C)c(OCC(=O)Nc2ccccc2N2CCN(C)CC2)c1	-12	83*	48	0	18	1	-7	MPTP abs DR=i;MPTP counter DR=>80

Screening results as filed in PubChem.
